HepG2 viability – counter-screen for TGF-b inhibitors: cytotoxicity in HepG2 cells | HepG2 CAGA-GFP viability, ATP luminescence, 18 h | Potency, µM (highest dose often 46.1 µM), for the others: top-dose activity change, negative = cytotoxicity, actives largely listed as cytotoxic | 410,000 compounds, 0.76% hits; further: potency means the concentration at half of the fitted maximal effect
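HepG2 CAGA-GFP cells (1000/well, DMEM with 1% FBS) received compound, then TGF-beta at 500 pg/mL final, and were incubated 18 hours at 37 degrees C. Viability was read by CellTiter-Glo luminescence. Media-only wells were set as complete cell-killing and DMSO as no toxicity.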
IL-1B inflam inh – inflammasome signaling inhibition, IL-1 beta readout. activity change, % at 57.5 µM. AID 743279. THP-1 LPS/ATP IL-1B secretion, AlphaLISA, 16 h; stronger effect = lower value. 360,000 compounds, 4.7% hits; in the data active means activity change below about -50%; inconclusive means mostly about -30% to -49%; further: on the % scale 0 is the no-effect control and ±100 the full control effect
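THP-1 cells pretreated 1 hr with compounds (up to 57.5 uM final), then stimulated with LPS (250 ng/mL final) plus ATP (1.25 mM final); secreted IL-1B measured by AlphaLISA after 16 hr, decreased signal indicating inhibition.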
DT40 TDP1 no CPT – qHTS for Inhibitors of human tyrosyl-DNA phosphodiesterase 1 (TDP1): qHTS in cells in absence of CPT. Potency, µM (titrated, usually from 46.2 µM), for the others: at the highest dose activity change, negative = growth inhibition, most hits filed as inhibitors. 420,000 compounds, 15% hits. DT40 Tdp1-/- hTDP1 cells, no CPT, ATP luminescence, 48 h; further: potency means the concentration at half of the fitted maximal effect; on the % scale 0 is the no-effect control and ±100 the full control effect; nearly all actives have a fitted effect of over 55% in size
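No-CPT arm: Tdp1-/-;hTDP1 DT40 cells (400/well) plus compounds, incubated ≥48 hr at 37 °C. Readout CellTiter-Glo luminescence.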
TDP1 cell CPT – DT40-hTDP1 cell growth loss with CPT. chicken DT40 Tdp1-/-;hTDP1 cells + 20 nM CPT, ATP luminescence, 48 h. Potency, µM (titrated, usually from 46.2 µM), for inactives: top-dose activity change, negative = growth inhibition, usual class: inhibitors. 420,000 compounds, 12% hits; further: potency means the concentration at half of the fitted maximal effect; on the % scale 0 is the no-effect control and ±100 the full control effect; nearly all actives have a fitted effect of over 55% in size
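Cell growth measured by CellTiter-Glo luminescence after a minimum 48 h, 37 C compound exposure with 20 nM CPT in Tdp1-knockout DT40 cells stably expressing hTDP1, seeded 400/well; qHTS titration format.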
TDP1 block – TDP1 (human) enzyme inhibition; Potency, µM (top dose mostly 130 µM), without a hit: at the highest dose activity change, negative = inhibition, most hits filed as inhibitors; AID 485290; 350,000 compounds, 0.28% hits; Q9NUW8; recombinant TDP1, AlphaScreen DNA substrate cleavage; further: potency means the concentration at half of the fitted maximal effect; on the % scale 0 is the no-effect control and ±100 the full control effect; nearly all actives have a fitted effect of over 40% in size
Target sequence (Q9NUW8 whole entry, looked up): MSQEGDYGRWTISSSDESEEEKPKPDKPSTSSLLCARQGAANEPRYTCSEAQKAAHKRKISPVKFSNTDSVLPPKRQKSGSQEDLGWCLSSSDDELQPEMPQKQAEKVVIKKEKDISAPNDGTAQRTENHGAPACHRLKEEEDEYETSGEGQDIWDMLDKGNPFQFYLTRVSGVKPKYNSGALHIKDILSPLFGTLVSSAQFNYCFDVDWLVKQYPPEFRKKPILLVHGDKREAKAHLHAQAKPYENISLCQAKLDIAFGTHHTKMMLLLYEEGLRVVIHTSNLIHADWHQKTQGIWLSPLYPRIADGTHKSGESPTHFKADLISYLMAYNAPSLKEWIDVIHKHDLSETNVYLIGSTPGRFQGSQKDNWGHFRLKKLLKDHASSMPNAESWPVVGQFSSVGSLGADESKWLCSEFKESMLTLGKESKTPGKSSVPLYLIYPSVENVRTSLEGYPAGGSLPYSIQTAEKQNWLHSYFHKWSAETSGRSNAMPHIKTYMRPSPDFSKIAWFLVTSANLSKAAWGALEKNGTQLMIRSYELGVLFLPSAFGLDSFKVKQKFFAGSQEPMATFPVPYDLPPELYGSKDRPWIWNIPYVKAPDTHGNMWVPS
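Signal: AlphaScreen proximity between streptavidin donor and anti-FITC acceptor beads on intact substrate. Reaction: Tdp1 1 nM, substrate 15 nM final, 5 min RT after 15 min compound preincubation.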
TGFb inhibitor – blocks TGF-b signaling | HepG2 CAGA-GFP TGF-b/SMAD3 reporter, GFP fluorescence, 18 h; TGF-beta stimulated, 500 pg/mL final | Potency, µM (doses to about 46.1 µM), inactives show at the top dose activity, negative = inhibition, hits mostly inhibitors | 410,000 compounds, 1.2% hits | AID 588855; further: potency means the concentration at half of the fitted maximal effect; on the % scale 0 is the no-effect control and ±100 the full control effect; nearly all actives have a fitted effect of over 65% in size
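HEPG2 CAGA-GFP reporter cells (1000/well, DMEM with 1% FBS) received compounds, then recombinant TGF-beta at 500 pg/mL final for 18 hours at 37 degrees C. Per-cell GFP summed per well was normalised to unstimulated and stimulated DMSO controls before curve fitting.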
Active calls of the source: *; ? = inconclusive; / = not tested or not shown; [ ] = dose if it differs, or a comment. Most compounds without a hit are left out; they make up all but 18% or so of the library. Unless noted, the call rests on the fitted dose curve; in most records, active means well fitted curve in the direction sought with a large enough effect; inconclusive means small, poorly fitted or top-dose-only effect, or another doubt; inactive means no such curve, though single readings can be large; an effect the other way counts as inactive or inconclusive.

SMILES	HepG2 viability	IL-1B inflam inh	DT40 TDP1 no CPT	TDP1 cell CPT	TDP1 block	TGFb inhibitor
COC(=O)CN1C(=O)C(O)(CC(=O)c2cccc(Br)c2)c2ccccc21 (stereo not drawn)	-58%	12	?	29µM*	-4%	-13%
Cc1ccc(C(=O)NNc2ncnc3c2cnn3C)cc1	-4%	6	-6%	4%	1%	15%
CCC(CC)C(=O)N(C)c1c(C)nc2c(OCc3cc(Cl)cc(Cl)c3)cccn12	-93%	4	?	?	/	13µM*
COCOc1cccc(CN2CCC2(C)C(=O)Nc2ccc(OC)c(OC)c2)c1 (stereo not drawn)	1%	-8	23µM*	16µM*	/	2%
COC(=O)N1C(=O)[C@](c2ccc(OC)cc2)(C(C)C)N1C(=O)OC	-25%	-92*	16µM*	21µM*	/	?
C=C1CCN([C@@H](C)C(=O)NCCCCCC)S(=O)(=O)c2ccccc21	2%	29	?	-27%	/	-5%
O=C(COC(=O)c1cccnc1)NC1CCCc2ccccc21 (stereo not drawn)	1%	6	-22%	22%	1%	2%
CCN(c1ccccc1)S(=O)(=O)c1ccc(OC)c(NC(=O)COc2ccc(C(C)=O)cc2)c1	4%	52	?	-18%	-6%[0.505 µM]	-28%
COc1cccc(C(C(=O)NC2CCCC2)N2CCN(c3cc(C)nc4ccccc34)CC2)c1OC (stereo not drawn)	/	-20	21µM*	23µM*	/	/
Cc1cccc(C(=O)OCC(=O)NCc2ccc(Cl)cc2)c1	-31%	1	?	-9%	/	-12%
O=C(CCN1CCOCC1)c1ccc(Br)cc1	-34%	-91*	2.6µM*	3.3µM*	2%	?
CCN1C(=S)SC(=O)C1=C1C=C(C)N(Cc2ccco2)C(C)=C1	-9%	-5	5.2µM*	4.6µM*	11%	2%
COC(=O)c1ccc(OCC(O)CN2CCN(C(=O)c3ccco3)CC2)cc1 (stereo not drawn)	18%	-1	-4%	5%	/	16%
CCOC(=O)C(NC(=O)NCc1ccccc1)(OCC)C(F)(F)F (stereo not drawn)	-1%	0	23µM*	?	-3%	-11%
Cc1ccc2nc(-c3cccc(N)c3)[nH]c2c1	-57%	-4	?	15µM*	-1%[56.1 µM]	-11%
Cc1cc(C)n(-c2nc(NCCCO)c3c4c(sc3n2)CCCC4)n1	-20%	-18	4.1µM*	5.8µM*	6%	-29%
COc1ccc(N2CCN(C(=O)CCc3nnc4ccc(N5CCC(C)CC5)nn34)CC2)cc1	-42%	-12	18µM*	18µM*	4%	?
CCc1c(C)nc2[nH]nc(-c3ccccc3C)n2c1=O	-35%	-15	15µM*	?	3%	2%
Cc1cc(C)c(C#N)c(N2CCN(c3ccccc3)CC2)n1	-3%	41	1%	-23%	/	3%
Cc1ccc2cc(C#N)c(N3CCCN(C(=S)NCCCN(C)C)CC3)nc2c1	-58%	?	15µM*	16µM*	/	?
Cc1ccc(C)c(-n2nnnc2SCC(=O)NCC2CCCO2)c1 (stereo not drawn)	-4%	-3	6%	-9%	2%	-1%
O=C(c1cc2c(=O)oc3ccccc3c2s1)N1CCN(c2cccc(Cl)c2)CC1	19%	/	1%	-20%	3%	15%
Cn1c(Cn2c(=O)sc3ccccc32)nnc1SCC(=O)NC1CCCC1	-37%	-15	-9%	16µM*	0%	1%

Source: PubChem BioAssay (National Center for Advancing Translational Sciences (NCATS))
